Assay [1] in a line: qHTS assay to identify small molecule agonists of the estrogen receptor alpha (ER-alpha) signaling pathway in the presence of an antagonist - cell viability counter screen (AID 1259386).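 Further: series mostly up to about 92 µM; cells exposed to compounds for 22 h at 37 °C before the viability read; nearly all actives have a fitted effect of over 30% in size.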 The method, boiled down: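 In this counter screen, compound effects on VM7Luc4E2 viability were tested in the presence of the antagonist ICI-182,780 at 10.0nM final. Compounds were dosed at 15 concentrations, exposure lasted 22hr, and the CellTiter-Fluor signal was read.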
Background: Quantitative high-throughput screening tests each substance at several concentrations.

The target in assay [2] is Progesterone receptor (Homo sapiens) (UniProt P06401). The assay can be described thus: qHTS assay to identify small molecule agonists of the progesterone receptor (PR) signaling pathway (AID 1346784; calls by dose curve; further: nearly all actives have a fitted effect of over 30% in size). The method, boiled down: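 Compounds were tested for PR agonism in HEK 293T cells bearing a beta-lactamase gene under UAS control. Treatment lasted 16 hr at 37C; signal came from fluorescence of a FRET substrate.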

Assay [3] is described as follows: qHTS assay to identify small molecule antagonists of the progesterone receptor (PR) signaling pathway - cell viability counter screen (AID 1346798). Further: series mostly up to about 92 µM; nearly all actives have a fitted effect of over 50% in size. The method, boiled down:
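Following a 4 hr attachment, PR-UAS-bla HEK293T cells in charcoal-stripped FBS medium were exposed to compounds with R5020 for 16 hr; CellTiter-Glo was added and luminescence read after 30 min at room temperature.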

Assay [4] is described as follows: qHTS assay to identify small molecule agonists of the progesterone receptor (PR) signaling pathway - cell viability counter screen (AID 1346799; calls by dose curve; further: nearly all actives have a fitted effect of over 45% in size). The method, boiled down:
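Here, 3,000 PR-UAS-bla HEK293T cells per well were treated with compounds for 16 hr after a 6 hr preincubation at 37C and 5% CO2; cell viability is the CellTiter-Glo luminescence signal.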

Assay [5] can be described thus: qHTS assay to identify small molecule antagonists of the TGF-beta/Smad signaling pathway - cell viability counter screen (AID 1346824). Further: nearly all actives have a fitted effect of over 50% in size. The method, boiled down:
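Cytotoxicity counter-screen run in the same wells as the beta-lactamase Smad reporter read: CellTiter-Glo luminescence after 30 min at room temperature. HEK 293T SBE-bla cells had 5 hr compound exposure at 37 C with TGF-beta1 (0.25 ng/mL stock).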

Assay [6] can be described thus: qHTS assay to identify small molecule agonists of the TGF-beta/Smad signaling pathway (AID 1346859; active means well fitted activation curve with a large enough effect in the signal ratio in the repeat runs, not every such curve was filed as active; the % refers to the signal ratio; further: series mostly up to about 77 µM). The method, boiled down: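 Each well held 4,000 SBE-bla HEK 293T cells incubated overnight before compound addition; 5 hr later the cleavable FRET substrate went on for 2 hr at room temperature, and fluorescence was read at two emissions.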
In assay [7] the target is Thyrotropin-releasing hormone receptor (Homo sapiens) (UniProt P34981). Description: qHTS assay to identify small molecule antagonists of the thyrotropin-releasing hormone receptor (TRHR) signaling pathway (AID 1346877; active means well fitted inhibition curve with a large enough effect in the repeat runs, not every such curve was filed as active; further: series mostly up to about 51 µM). The method, boiled down: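 Kinetic fluorescence (3 min, 1 s resolution) following stimulation with TRH at 1 nM final; HEK293 cells bearing human TRHR; 5 min compound preincubation at RT; concentration-response over 15 points, triplicates.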

Assay [8] can be described thus: Human pregnane X receptor (PXR) small molecule agonists, qHTS cell viability counter screen (AID 1346977). Further: nearly all actives have a fitted effect of over 50% in size. The method, boiled down: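 Tox21 qHTS format; PXR-Luc HepG2, 2,000/well, charcoal-stripped FBS 5%. Cpd exposure 24hr. Read: CellTiter-Fluor fluorescence, multiplexed with luciferase.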
The nature of assay [9]: Caspase-3/7 induction in HepG2 cells by small molecules, qHTS assay (AID 1346978). Further: nearly all actives have a fitted effect of over 15% in size. The method, boiled down:
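Caspase-3/7 induction was measured by Caspase-Glo 3/7 luminescence (30 min, room temperature) after a 17 hr compound exposure of wild-type HepG2 cells seeded at 2,000 per well and pre-incubated 5 hr.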

Assay [10] in a line: Caspase-3/7 induction in CHO-K1 cells by small molecules, qHTS assay (AID 1346980). Further: nearly all actives have a fitted effect of over 15% in size. The method, boiled down: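 Luminescent Caspase-Glo 3/7 read (30min, room temperature) quantified apoptosis induction. Cells were wild-type CHO-K1, treated with compound for 17hr at 37 C and 5% CO2.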
The target in assay [11] is Nuclear receptor subfamily 1 group I member 2 (Homo sapiens) (UniProt O75469). The assay can be described thus: Human pregnane X receptor (PXR) small molecule agonists, qHTS assay (AID 1346982). Further: nearly all actives have a fitted effect of over 35% in size. Further: potency means the concentration at half of the fitted maximal effect. The method, boiled down:
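Reporter HepG2 cells expressing PXR-Luc are cultured in charcoal-stripped FBS (5%), treated with compounds for 24 hr at 37 C, and assayed by ONE-Glo luminescence after 30 min at room temperature.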

A short description of assay [12]: qHTS assay to identify small molecule agonists of the TGF-beta/Smad signaling pathway - cell viability counter screen (AID 1346829). Further: top concentration of the series differs between compounds; nearly all actives have a fitted effect of over 45% in size. The method, boiled down: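 Tox21 qHTS format: SBE-bla HEK 293T cells treated with DMSO-dissolved compounds for 5 hr; CellTiter-Glo luminescence after 30 min at room temperature.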
The target in assay [13] is Thyrotropin-releasing hormone receptor (Homo sapiens) (UniProt P34981). The assay can be described thus: qHTS assay to identify small molecule agonists of the thyrotropin-releasing hormone receptor (TRHR) signaling pathway (AID 1346891; calls by dose curve; further: series mostly up to about 58 µM). The method, boiled down: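 Screening of agonists relied on calcium signalling in HEK293 cells expressing human TRHR: dye loading 2 h at 37 °C preceded compound addition and a 3-min fluorescence time course.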

The nature of assay [14]: Caspase-3/7 induction in HepG2 cells by small molecules, qHTS cell viability counter screen (AID 1346981). Further: series mostly up to about 92 µM; nearly all actives have a fitted effect of over 30% in size. The method, boiled down:
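In this quantitative HTS counter screen, compounds delivered in DMSO were left on unmodified HepG2 cells for 16 hr at 37 C. Viability was then determined fluorometrically with CellTiter-Fluor, in parallel with caspase-3/7 induction in the same wells.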

Assay [15] addresses Acetylcholinesterase (Homo sapiens) (UniProt P22303). Description: Acetylcholinesterase (AChE) small molecule antagonists: colormetric cell-based qHTS assay (AID 1347395; calls by dose curve; further: nearly all actives have a fitted effect of over 30% in size). The method, boiled down:
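AChE inhibition read colorimetrically via DTNB–thiocholine in SH-SY5Y cells. Compound 30 min, substrate 90 min, both 37 C.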

Assay [16] concerns the target Progesterone receptor (Homo sapiens) (UniProt P06401). Description: qHTS assay to identify small molecule antagonists of the progesterone receptor (PR) signaling pathway (AID 1346795; active means well fitted inhibition curve with a large enough effect in the signal ratio in the repeat runs, not every such curve was filed as active; the % refers to the signal ratio). The method, boiled down:
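In HEK293T cells bearing the PR-UAS-bla reporter, compound effects on promegestone-driven (1 nM) beta-lactamase expression are assessed after 16 hr using a fluorescent FRET substrate incubated 2 hr at room temperature.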

Assay [17] in a line: Caspase-3/7 induction in CHO-K1 cells by small molecules, qHTS cell viability counter screen (AID 1346979). Further: nearly all actives have a fitted effect of over 35% in size. The method, boiled down:
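CellTiter-Fluor viability check, qHTS format: wild-type CHO-K1, 16hr compound treatment, 1hr reagent incubation, fluorescence read.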

In assay [18] the target is Nuclear receptor subfamily 1 group I member 2 (Rattus norvegicus) (UniProt Q9R1A7). The assay can be described thus: Rat pregnane X receptor (rPXR) activation by small molecules, qHTS assay (AID 1346983). Further: nearly all actives have a fitted effect of over 20% in size. To be noted: rPXR luciferase reporter cells, One-Glo luminescence, 24 h; active compounds read high. The method, boiled down: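 Luminescent readout (One-Glo luciferase, 30 min room temperature) followed 24 hr compound treatment at 37 C of rPXR cells plated 2,000 per well and preincubated 5hr; qHTS format with compounds delivered in DMSO.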

For assay [19], the target named is Nuclear receptor subfamily 1 group I member 2 (Homo sapiens) (UniProt O75469). Description: CYP3A4 induction through human pregnane X receptor (PXR) by small molecules, qHTS assay (AID 1346984). Further: nearly all actives have a fitted effect of over 40% in size. The method, boiled down:
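Induction measured in HepG2-based DPX-2 cells co-expressing human PXR and a CYP3A4 promoter-driven luciferase. After a 24-hour compound exposure, cells received CYP3A4 luciferin substrate at 3uM final for 3 hours, and light output was then recorded.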

For assay [20] the target is unchanged. Description: Human pregnane X receptor (PXR) activation by small molecules, qHTS assay (AID 1346985). Further: nearly all actives have a fitted effect of over 40% in size. The method, boiled down: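 DPX-2 cells (HepG2 co-transfected with a PXR response element and a CYP3A4-promoter luciferase construct) were seeded at 2,000 per well, rested 5 hr at 37C, then exposed to DMSO-dissolved compounds for 24 hr. Activation was read as luciferase luminescence.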

Several values for one entry are separate records, joined by “and”; a condition that tells them apart may be missing. Equal entries are not always repeated. A number with no mark means an inactive call. Records with an inconclusive call do not appear. Activity calls are given as the source filed them. Unless noted, the call rests on the fitted dose curve; in most records, active means well fitted curve in the direction sought with a large enough effect in the repeat runs; inconclusive means weak or mixed curves; inactive means no such curve, though single readings can be large; an effect the other way counts as inactive or inconclusive.
On the % scale 0 is the no-effect control and ±100 the full control effect.

Chain of Acetylcholinesterase (Homo sapiens) (P22303 whole entry, looked up): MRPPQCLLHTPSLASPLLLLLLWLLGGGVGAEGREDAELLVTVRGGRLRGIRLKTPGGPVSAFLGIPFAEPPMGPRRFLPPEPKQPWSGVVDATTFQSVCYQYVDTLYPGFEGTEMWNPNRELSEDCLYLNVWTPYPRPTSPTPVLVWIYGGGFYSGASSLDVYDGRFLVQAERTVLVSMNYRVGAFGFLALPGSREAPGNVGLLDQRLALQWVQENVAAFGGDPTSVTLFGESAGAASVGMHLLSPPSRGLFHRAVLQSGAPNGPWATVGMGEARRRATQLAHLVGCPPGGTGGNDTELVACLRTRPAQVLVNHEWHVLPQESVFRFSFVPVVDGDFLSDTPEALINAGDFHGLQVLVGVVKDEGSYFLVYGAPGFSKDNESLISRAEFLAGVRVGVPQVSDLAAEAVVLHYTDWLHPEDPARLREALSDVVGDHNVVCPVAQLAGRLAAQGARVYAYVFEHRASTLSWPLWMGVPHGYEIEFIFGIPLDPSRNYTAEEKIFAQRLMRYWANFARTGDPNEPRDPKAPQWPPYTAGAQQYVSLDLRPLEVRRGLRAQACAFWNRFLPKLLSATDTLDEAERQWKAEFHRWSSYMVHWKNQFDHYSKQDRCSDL
Chain of Nuclear receptor subfamily 1 group I member 2 (Homo sapiens) (O75469 whole entry, looked up): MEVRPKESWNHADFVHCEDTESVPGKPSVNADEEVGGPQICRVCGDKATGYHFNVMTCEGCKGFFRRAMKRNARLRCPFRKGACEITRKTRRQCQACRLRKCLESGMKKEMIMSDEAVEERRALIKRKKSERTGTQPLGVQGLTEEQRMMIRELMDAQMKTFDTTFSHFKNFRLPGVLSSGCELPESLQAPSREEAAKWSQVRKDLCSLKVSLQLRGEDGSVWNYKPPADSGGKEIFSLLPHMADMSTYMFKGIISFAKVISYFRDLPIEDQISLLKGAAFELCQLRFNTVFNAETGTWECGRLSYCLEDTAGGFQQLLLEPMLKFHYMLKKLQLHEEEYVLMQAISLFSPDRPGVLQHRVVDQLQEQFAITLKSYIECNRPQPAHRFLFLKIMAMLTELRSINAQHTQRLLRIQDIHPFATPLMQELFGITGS
Chain of Thyrotropin-releasing hormone receptor (Homo sapiens) (P34981 whole entry, looked up): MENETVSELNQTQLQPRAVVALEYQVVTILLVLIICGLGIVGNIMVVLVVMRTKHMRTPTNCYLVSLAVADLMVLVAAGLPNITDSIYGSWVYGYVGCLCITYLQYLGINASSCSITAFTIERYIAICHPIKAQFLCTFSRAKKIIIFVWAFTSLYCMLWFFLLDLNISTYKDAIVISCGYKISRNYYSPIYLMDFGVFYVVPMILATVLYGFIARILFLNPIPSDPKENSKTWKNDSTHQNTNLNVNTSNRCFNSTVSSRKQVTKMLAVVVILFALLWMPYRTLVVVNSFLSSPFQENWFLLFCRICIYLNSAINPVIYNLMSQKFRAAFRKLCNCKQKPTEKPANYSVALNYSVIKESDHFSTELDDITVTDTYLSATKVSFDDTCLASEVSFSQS
Chain of Progesterone receptor (Homo sapiens) (P06401 whole entry, looked up): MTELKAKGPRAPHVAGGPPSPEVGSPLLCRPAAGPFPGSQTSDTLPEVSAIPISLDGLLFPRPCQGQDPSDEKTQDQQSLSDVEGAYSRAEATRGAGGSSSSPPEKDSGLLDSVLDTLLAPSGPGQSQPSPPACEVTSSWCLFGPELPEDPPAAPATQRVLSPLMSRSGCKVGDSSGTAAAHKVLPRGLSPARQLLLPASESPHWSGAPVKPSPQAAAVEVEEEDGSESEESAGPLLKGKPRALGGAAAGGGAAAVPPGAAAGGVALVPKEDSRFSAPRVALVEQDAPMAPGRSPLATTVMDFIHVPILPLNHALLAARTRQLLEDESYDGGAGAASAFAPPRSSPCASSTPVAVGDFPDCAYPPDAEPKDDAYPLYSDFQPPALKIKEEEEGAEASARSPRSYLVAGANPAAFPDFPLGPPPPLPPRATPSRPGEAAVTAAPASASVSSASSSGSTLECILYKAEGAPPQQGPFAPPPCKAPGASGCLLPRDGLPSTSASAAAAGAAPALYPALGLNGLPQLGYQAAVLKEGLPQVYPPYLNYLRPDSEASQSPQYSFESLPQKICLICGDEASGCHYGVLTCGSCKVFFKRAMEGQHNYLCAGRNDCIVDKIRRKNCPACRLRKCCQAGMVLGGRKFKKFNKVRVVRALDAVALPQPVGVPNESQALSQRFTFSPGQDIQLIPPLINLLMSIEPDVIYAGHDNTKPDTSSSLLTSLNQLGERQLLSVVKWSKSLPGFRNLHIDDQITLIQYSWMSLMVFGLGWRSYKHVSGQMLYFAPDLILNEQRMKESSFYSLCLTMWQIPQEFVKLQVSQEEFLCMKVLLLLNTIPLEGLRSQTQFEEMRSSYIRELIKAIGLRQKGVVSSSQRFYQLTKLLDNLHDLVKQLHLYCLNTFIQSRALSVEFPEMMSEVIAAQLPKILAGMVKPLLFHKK
Chain of Nuclear receptor subfamily 1 group I member 2 (Rattus norvegicus) (Q9R1A7 whole entry, looked up): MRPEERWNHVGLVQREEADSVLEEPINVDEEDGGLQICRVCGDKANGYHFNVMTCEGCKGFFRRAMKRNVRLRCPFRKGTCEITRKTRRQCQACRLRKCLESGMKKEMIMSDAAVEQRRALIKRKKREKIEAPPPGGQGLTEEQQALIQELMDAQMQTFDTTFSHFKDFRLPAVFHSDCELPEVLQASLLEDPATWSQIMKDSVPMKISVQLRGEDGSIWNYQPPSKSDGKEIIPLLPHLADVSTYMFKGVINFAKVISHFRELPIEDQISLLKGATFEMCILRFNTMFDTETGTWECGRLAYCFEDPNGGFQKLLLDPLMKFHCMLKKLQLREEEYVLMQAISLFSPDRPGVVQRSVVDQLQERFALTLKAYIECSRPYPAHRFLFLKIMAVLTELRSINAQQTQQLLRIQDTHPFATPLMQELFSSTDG

On to `CN1CC[C@]23c4c5ccc(O)c4O[C@H]2[C@@H](O)C=C[C@H]3[C@H]1C5`, for which the Potency entry in assay [1], in assay [2], in assay [3], in [4], in assay [5] and in assay [7] was “inactive” each time. The Potency result in assay [8], in assay [9], in [10] and in assay [11] was “inactive” throughout. The outcome in assay [6] was inactive.
Consider `CC(CC(C(N)=O)(c1ccccc1)c1ccccc1)N(C)C` (centres undefined), for which the Potency entry in assay [1], in [2], in assay [3], in assay [4], in assay [5] and in assay [12] was “inactive” in each case. The Potency entry in assay [7], in [8], in assay [9], in assay [10], in [14] and in assay [11] was “inactive” in each case. The Potency result in [15] was “inactive”. Also, the compound was classed as inactive in [6] and in [13].
On to `O=C(NC(=O)c1cc(F)c(F)cc1Cl)Nc1cc(F)ccc1N1CCC(C(=O)O)CC1`, for which the Potency result in assay [1], in [2], in assay [16], in assay [12], in assay [7] and in assay [8] was “inactive” in each case. In addition, the Potency entry in assay [9], in assay [14], in assay [11] and in assay [15] was “inactive” throughout. The call in assay [6] was inactive.
On to `O=S(=O)(Cl)Cl`, for which the Potency result in assay [1], in [2], in [3], in [4], in [5] and in assay [12] was “inactive” throughout. The Potency result in assay [7], in assay [8], in [9], in assay [17], in [10] and in assay [14] was “inactive” each time. Further, the Potency result in assay [11] and in assay [15] was “inactive” each time. The result in assay [6] and in assay [13] was inactive.
As for `N#CC1(N=NC2(C#N)CCCCC2)CCCCC1`, the Potency entry in [1], in assay [2], in [3], in assay [4], in assay [5] and in [12] was “inactive” each time. For the same compound, the Potency entry in assay [7], in assay [8], in assay [9], in [17], in assay [10] and in [14] was “inactive” each time. Moreover, the Potency entry in assay [15] was “inactive”. Besides, the compound was classed as inactive in assay [6].
On to `c1ccc2sc(SNC3CCCCC3)nc2c1`, for which the Potency result in assay [1], in assay [2], in [3], in [4], in assay [5] and in assay [12] was “inactive” each time. The Potency entry in assay [7], in assay [8], in assay [9], in assay [10], in assay [14] and in assay [20] was “inactive” each time. The Potency entry in [15] was “inactive”. Also, the outcome in assay [6], in [13] and in [19] was inactive. For the same compound, the Potency in assay [11] is 60.4 µM (active) and 48.6 µM (active). Besides, the max activation in assay [18] was 11.8%.
As for `SCc1ccccc1`, the Potency entry in [1], in [2], in assay [3], in assay [4], in [5] and in [12] was “inactive” throughout. Also, the Potency result in assay [7], in [8], in [9], in assay [17], in [14] and in [11] was “inactive” in each case. Besides, the Potency result in assay [15] is “inactive”. In addition, the result in assay [13] was inactive.
